# In PubChem BioAssay:
# Calls of active or inactive are those of the source.
# Columns and labels:
# [1] = tested on: Human papillomavirus type 1a protein E7 (residues 44-93); test: HPV1a E7 fragment binders on microarrays, primary screen, biochemical, small-molecule microarray, residues 44-93, 635 nm fluorescence (AID 1108); conditions: small-molecule microarray binding, fluorescence 635 nm; higher = more signal;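 also: E7 fragment applied at 1 µg/mL in TBST for 1 h at 4 C; score combines spot fluorescence with its signal to noise ratio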
# [2] = modulators of HCV replicon luciferase signal, primary screen, HCV replication inhibitor project, Huh7 cells, luciferase reporter (AID 1109); conditions: 48 h, higher = more signal;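 also: huh7 hepatoma cells harbouring a luciferase neomycin HCV replicon reporter; luciferase luminescence as measure of HCV replicon replication; test concentration not given here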
# [3] = target: Left-right determination factor 2 (Homo sapiens) (UniProt O00292); test: LEFTY2 binders on small-molecule microarrays, primary screen, biochemical, small-molecule microarray, 635 nm fluorescence scan (AID 1110); conditions: LEFTY2 binding, higher = more signal
# [4] = target: Calmodulin-1 (Homo sapiens) (UniProt P0DP23); test: CALM1 binders on microarrays, EGTA buffer, profiling panel, biochemical, small-molecule microarray, Cy5-labelled CALM1 (AID 1111); conditions: Cy5-CALM1 binding fluorescence, higher = more signal;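 also: labelled calmodulin applied in Tris saline Tween buffer holding calcium plus EGTA and DTT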
# [5] = target: Calmodulin-1 (Homo sapiens) (UniProt P0DP23); test: calcium-bound CALM1 binders on microarrays, profiling panel, artefact control for SMM control-protein annotation, biochemical, small-molecule microarray, Cy5-labelled CALM1, plus calcium (AID 1112); conditions: Cy5-CALM1 binding fluorescence, higher = more signal;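 also: score merges spot fluorescence with signal to noise from triplicate slides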
# [6] = small-molecule microarray binders of probe aWnt5a, primary screen, biochemical, biotinylated probe, 635/667 nm fluorescence (AID 1113); conditions: higher = more signal;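 also: score merges 667 nm fluorescence intensity with signal-to-noise per printed feature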
# [7] = small-molecule microarray binders of probe aShh, primary screen, biochemical, biotinylated probe, 635/667 nm fluorescence (AID 1114); conditions: higher = more signal;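 also: probe is biotin-labelled aShh protein from a stem cell growth factor screen; measures binding of labelled protein to compounds printed on the slide; score merges feature fluorescence at 667 nm with signal-to-noise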
# [8] = small-molecule microarray binders of probe aNog, primary screen, biochemical, biotinylated probe, 635/667 nm fluorescence (AID 1115); conditions: higher = more signal;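 also: probe is biotinylated aNog protein used at 0.15 µg/mL for 1 h at 4 C; z-score combines 667 nm fluorescence of each spot with its signal to noise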
# [9] = target: Torsin-1A-interacting protein 1 (Homo sapiens) (UniProt Q5JTV8); test: LAP1 binders from COS7 cell lysate, primary screen, small-molecule microarray, 635/667 nm fluorescence (AID 1116); conditions: COS7-hLAP1 lysate binding, 635 nm fluorescence, higher = more signal
# [10] = target: Alpha-bungarotoxin (Bungarus multicinctus) (UniProt P60615); test: alpha-bungarotoxin binders on microarray, profiling panel, artefact control for SMM control protein annotation, biochemical, small-molecule microarray, Alexa647 label, 635/667 nm fluorescence (AID 1117); conditions: alpha-BTX-A647 binding fluorescence, higher = more signal
# Albumin (Bos taurus) = Albumin (Bos taurus) (UniProt P02769); test: bovine serum albumin binders on microarray, profiling panel, artefact control for SMM control protein annotation, biochemical, small-molecule microarray, Alexa647 label, 635/667 nm fluorescence (AID 1118); conditions: BSA-A647 binding, fluorescence 635 nm, higher = more signal;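 also: score merges 667 nm emission intensity and signal-to-noise per printed compound spot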
# [11] = small-molecule microarray binders of probe aXIP, primary screen, biochemical, NeuroSMM set, 635/667 nm fluorescence (AID 1119); conditions: higher = more signal, called active from +8 up or from −8 down;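 also: probe is the protein aXip251-270 applied at 1 µg/mL to compound-printed slides; binding of probe to printed compounds measured as 667 nm fluorescence plus signal to noise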
# [12] = small-molecule binders of probe aNOTCH3, primary screen, biochemical, small-molecule microarray, 635/667 nm fluorescence (AID 1120); conditions: higher = more signal;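 also: probe is a biotin-tagged antibody raised against NOTCH3 rather than NOTCH3 protein; score merges spot fluorescence near 667 nm with spot signal to noise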
# [13] = small-molecule binders of probe aNOTCH2, primary screen, biochemical, small-molecule microarray, 635/667 nm fluorescence (AID 1121); conditions: higher = more signal;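 also: score merges feature fluorescence read at 667 nm with its signal to noise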
# [14] = target: Carbonic anhydrase 2 (Homo sapiens) (UniProt P00918); test: CAII small-molecule binders, profiling panel, biochemical, small-molecule microarray, Alexa647-labelled CAII (AID 1122); conditions: CAII-A647 binding fluorescence, higher = more signal
# [15] = COS7 lysate on small-molecule microarray, probe aHis, 635 nm (AID 1123); conditions: COS7 cell lysate, fluorescence, higher = more signal;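 also: z-score combines 667nm fluorescence intensity with signal-to-noise per printed compound spot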
# [16] = compound binding in COS7 lysate, probe aLAP1, primary screen, cell lysate, small-molecule microarray (AID 1124); conditions: probe aLAP1, fluorescence, higher = more signal;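 also: lysate comes from COS7 cells expressing LAP1 and is applied at 0.3 µg/mL; score merges spot fluorescence near 667 nm with signal-to-noise over triplicate slides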
# Sam68 (KHDRBS1) = test: Sam68 small-molecule binders, primary screen, biochemical, small-molecule microarray, 635 nm fluorescence (AID 1125); conditions: small-molecule microarray binding, higher = more signal;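 also: score merges 667 nm channel intensity with signal to noise over triplicate slides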
# [17] = tested on: Chordin-like protein 2 (CHRDL2); test: CHRDL2 small-molecule binders, primary screen, biochemical, small-molecule microarray, 635 nm fluorescence (AID 1126); conditions: small-molecule microarray binding, fluorescence 635 nm; higher = more signal;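 also: printed compound slides probed with Chrdl2 protein at 4 µg/mL for 1 h at 4 C; score merges 667 nm emission intensity with signal to noise over three replicate slides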
# [18] = target: Concanavalin-A (Canavalia ensiformis) (UniProt P02866); test: ConA small-molecule binders, primary screen, artefact control for SMM control protein annotation, biochemical, small-molecule microarray, Alexa647 label, 635 nm (AID 1127); conditions: ConA-A647 binding fluorescence, higher = more signal;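 also: z combines 667 nm emission intensity with signal-to-noise across three replicate slides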
# Chain of Concanavalin-A (Canavalia ensiformis) (P02866 whole entry, looked up): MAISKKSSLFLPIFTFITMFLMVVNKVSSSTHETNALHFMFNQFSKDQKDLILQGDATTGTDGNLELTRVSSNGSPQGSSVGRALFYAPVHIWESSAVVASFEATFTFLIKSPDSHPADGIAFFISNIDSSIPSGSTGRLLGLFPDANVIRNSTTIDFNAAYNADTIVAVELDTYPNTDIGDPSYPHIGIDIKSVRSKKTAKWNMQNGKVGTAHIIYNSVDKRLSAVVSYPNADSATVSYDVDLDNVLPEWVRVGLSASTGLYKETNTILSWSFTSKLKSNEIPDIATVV
# Chain of Left-right determination factor 2 (Homo sapiens) (O00292 whole entry, looked up): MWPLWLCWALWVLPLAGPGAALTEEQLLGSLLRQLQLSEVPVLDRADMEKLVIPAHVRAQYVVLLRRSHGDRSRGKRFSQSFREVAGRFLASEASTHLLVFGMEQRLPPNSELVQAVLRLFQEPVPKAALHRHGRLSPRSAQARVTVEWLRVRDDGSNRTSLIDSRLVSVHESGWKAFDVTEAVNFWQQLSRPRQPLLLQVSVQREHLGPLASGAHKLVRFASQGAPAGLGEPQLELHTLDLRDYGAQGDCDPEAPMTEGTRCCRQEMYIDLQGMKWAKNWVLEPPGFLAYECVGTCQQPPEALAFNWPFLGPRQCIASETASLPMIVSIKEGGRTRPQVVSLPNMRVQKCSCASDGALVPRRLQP
# Chain of Albumin (Bos taurus) (P02769 whole entry, looked up): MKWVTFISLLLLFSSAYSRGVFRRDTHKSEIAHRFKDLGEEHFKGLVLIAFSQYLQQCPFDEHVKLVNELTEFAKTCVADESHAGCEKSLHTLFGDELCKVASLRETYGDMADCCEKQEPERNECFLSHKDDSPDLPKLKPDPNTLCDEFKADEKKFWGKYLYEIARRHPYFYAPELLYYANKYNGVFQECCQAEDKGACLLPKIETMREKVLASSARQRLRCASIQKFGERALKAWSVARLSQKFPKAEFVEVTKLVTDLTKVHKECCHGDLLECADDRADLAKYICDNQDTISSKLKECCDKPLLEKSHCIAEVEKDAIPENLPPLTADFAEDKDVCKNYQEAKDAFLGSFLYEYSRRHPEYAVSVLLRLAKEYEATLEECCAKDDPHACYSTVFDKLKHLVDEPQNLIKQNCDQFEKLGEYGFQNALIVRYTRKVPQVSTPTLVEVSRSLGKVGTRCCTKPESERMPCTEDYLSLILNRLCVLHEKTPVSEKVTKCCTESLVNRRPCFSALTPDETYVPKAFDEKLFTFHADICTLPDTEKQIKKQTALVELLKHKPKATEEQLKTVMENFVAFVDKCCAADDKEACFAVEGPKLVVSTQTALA
# Chain of Alpha-bungarotoxin (Bungarus multicinctus) (P60615 whole entry, looked up): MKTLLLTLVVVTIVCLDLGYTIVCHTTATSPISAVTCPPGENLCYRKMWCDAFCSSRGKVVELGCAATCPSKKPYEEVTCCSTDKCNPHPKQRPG
# Chain of Torsin-1A-interacting protein 1 (Homo sapiens) (Q5JTV8 whole entry, looked up): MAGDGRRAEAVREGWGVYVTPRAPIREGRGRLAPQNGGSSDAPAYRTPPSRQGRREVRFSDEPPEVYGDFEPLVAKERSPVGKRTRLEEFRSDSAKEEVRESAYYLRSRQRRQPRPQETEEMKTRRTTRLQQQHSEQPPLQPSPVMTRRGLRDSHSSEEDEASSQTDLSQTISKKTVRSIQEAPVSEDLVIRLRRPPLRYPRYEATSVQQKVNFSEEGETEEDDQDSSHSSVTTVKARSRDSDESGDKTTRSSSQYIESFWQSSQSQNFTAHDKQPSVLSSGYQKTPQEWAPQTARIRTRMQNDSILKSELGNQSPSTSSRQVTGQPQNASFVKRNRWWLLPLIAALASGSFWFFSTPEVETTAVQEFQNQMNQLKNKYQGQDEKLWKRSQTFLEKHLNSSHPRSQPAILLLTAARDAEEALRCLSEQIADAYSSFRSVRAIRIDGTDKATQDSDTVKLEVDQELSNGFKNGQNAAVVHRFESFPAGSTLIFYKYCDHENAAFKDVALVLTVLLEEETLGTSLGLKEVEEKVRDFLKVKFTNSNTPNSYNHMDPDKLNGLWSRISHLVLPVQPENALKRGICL
Compound,composite z-score [1],z-score [2],composite z-score [3],composite z-score [4],composite z-score [5],composite z-score [6],composite z-score [7],composite z-score [8],composite z-score [9],composite z-score [10],composite z-score (Albumin (Bos taurus)),composite Z-score [11],composite z-score [12],composite z-score [13],composite z-score [14],composite z-score [15],composite z-score [16],composite z-score (Sam68 (KHDRBS1)),composite z-score [17],composite z-score [18]
C=CCOC(=O)[C@@H]1[C@H]2C(=O)O[C@H](c3ccccc3)[C@H](c3ccccc3)N2[C@H](c2ccc(OCCOC(=O)[C@H]3C[C@H]4C(=O)N[C@@H](CCCCN(C)C)C(=O)N4[C@H]3c3ccc(O)cc3)cc2)[C@@]12C(=O)Nc1ccc(I)cc12,1.06,-3.31,1.17,-0.842,-0.972,0.0317,-0.0578,0.219,1.31,1.51,-0.839,0.929 (inactive),0.0006,-0.0698,0.426,1.95,0.148,1.29,1.1,1.15
[N-]=[N+]=Nc1ccccc1C[C@@]1(C(=O)NCC(O)CO)N=C(c2ccc(OCCCO)cc2)O[C@@H]1c1ccccc1 (stereo not given in full),0.355,-0.688,-1.28,0.754,0.0985,0.0431,0.151,0.0308,1.48,-0.422,0.579,-0.362 (inactive),-0.152,0.0231,0.719,2.01,0.353,0.206,-1.26,0.446
COC(=O)[C@@]1(Cc2ccccc2)[C@H]2c3cc(C(=O)N(C)C)n(CCSC(=N)N)c3C[C@H]2CN1C(=O)c1ccccc1,-0.98,-0.588,-0.76,0.96,0.0575,-0.0006,-0.138,1.39,3.21,-0.351,-0.107,1.22 (inactive),0.0159,0.0591,0.877,0.778,1.63,-1.71,-0.721,-1.36
CCOC(=O)C[C@H]1[C@H](OC(=O)Cc2ccc3c(c2)OCO3)[C@@H](NC(=O)c2ccc3ccccc3n2)c2cc(OCCCO)ccc2N1C(=O)Cc1ccc(OC)cc1,0.751,-1.39,0.394,0.436,0.137,-0.124,0.0723,-0.0184,0.6,0.597,0.635,0.378 (inactive),0.169,-0.0286,0.276,0.654,0.0887,0.91,-0.17,0.774
COc1ccccc1CN1C(=O)c2ccccc2[C@](Cc2ccccc2I)(C(=O)NCC(C)C)[C@@H]1c1ccc(CO)cc1,-0.237,-0.921,-1.25,-0.313,-0.18,-0.0529,-0.0243,0.215,0.078,0.237,-0.133,0.688 (inactive),-0.0693,-0.0241,0.542,1.97,0.675,0.781,-0.483,0.792
